This note sets out measurements from PubChem BioAssay (NCATS).

A short description of assay [1]: Cell Viability - MRC5 (AID 434; calls by dose curve;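 also: potency is read from the fitted curve at half-maximal effect; potency reflects cytotoxicity seen as loss of intracellular ATP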). As to conditions: MRC5 lung fibroblast viability, qHTS. In short, it runs like this: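 MRC5 normal human lung fibroblasts (1500/well) were treated with compounds for 40 hr at 37 °C in complete medium, and viable cells were measured as intracellular ATP by CellTiter-Glo luminescence. AC50 came from Hill fits, normalized to DMSO and 100 uM tamoxifen.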
(qHTS replaces the single test concentration by a dilution series.)

Assay [2] is described as follows: Cell Viability - SK-N-SH (AID 435; calls by dose curve;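 also: potency is read from the fitted curve at half-maximal effect; compound exposure lasted 40 h at 37 °C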). As to conditions: SK-N-SH neuroblastoma cell viability qHTS. In a few lines: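 SK-N-SH human neuroblastoma cells (1500/well) were exposed to compounds in complete medium for 40 h at 37 °C, and intracellular ATP was then measured by CellTiter-Glo luminescence. AC50 was taken from Hill fits, normalized to DMSO and 100 uM tamoxifen.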

A short description of assay [3]: Cellular Toxicity (caspase-3) Jurkat (AID 655).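 Also: cells exposed to compound for 16 h at 37 °C before reading.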 The conditions noted are these: Jurkat caspase-3 activation, luminescence; caspase-3 activation: at 92.2 µM (top of the series), DMSO = 0%, tamoxifen = 100%. In short, it runs like this:
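Jurkat cells (5000/well) in complete medium were treated with compounds for 16 hr at 37 °C, then Caspase-Glo 3/7 luminescence was read after 20 min at room temperature. Data normalized to DMSO (basal) and 100 uM tamoxifen (100%); AC50 from Hill fit.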

The nature of assay [4]: Cellular Toxicity (caspase-3) HUV-EC-C (AID 656). The conditions noted are these: HUV-EC-C cells, caspase-3 activation (apoptosis), vehicle = 0, 100 µM tamoxifen = 100%; series mostly up to 92.2 µM. In a few lines: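 HUV-EC-C endothelial cells, 1000/well, were pre-incubated 5 hr at 37°C, then exposed to compounds for 16 hr at 37°C. Caspase-Glo 3/7 luminescence was read after 20 min at room temperature. AC50 came from Hill fits, normalized to DMSO and 100 uM tamoxifen.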

For assay [5], the target named is Cytochrome P450 3A4 (Homo sapiens) (UniProt P08684). The assay is described as follows: qHTS Assay for Inhibitors and Substrates of Cytochrome P450 3A4 (AID 884). Also: % is scaled to controls: 0 for no effect and ±100 for the full control effect; nearly all actives have a fitted effect of over 50% in size. The conditions noted are these: recombinant CYP3A4, Luciferin-PPXE luminescence; series mostly up to 57.1 µM. In short, it runs like this:
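20 nM human CYP3A4 with 25 uM Luciferin-PPXE (at KM) in 200 mM KPO4, preincubated 10 min with compound; NADPH regeneration started a 60 min RT reaction. Luciferin detected by luminescence, normalized to 57 uM ketoconazole as full inhibition.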

The nature of assay [6]: MultiTox-Fluor Cytotoxicity Assay - LYMP1-001 - Live Cells (AID 947).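 Also: 0% = DMSO only and full inhibition = tetraoctylammonium bromide control.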 As to conditions: LYMP1-001 lymphoblastoid cells, live-cell protease fluorescence viability; series mostly up to 92.2 µM.
A short description of assay [7]: Cell Viability - LYMP1-002 - Assay at 16 hr (AID 948).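 Also: 0% = DMSO alone and full effect = 92 µM tetraoctylammonium bromide.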 The conditions noted are these: LYMP1-002 lymphoblastoid cell viability; series mostly up to 92.2 µM. In a few lines:
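Human lymphoblastoid cells (LYMP1-002), 2500/well, were preincubated 5 hr at 37 C, then exposed to compounds for 16 hr at 37 C in complete medium. Cellular ATP was read by CellTiter-Glo luminescence after 30 min at room temperature; AC50 from Hill fits.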

A short description of assay [8]: Cell Viability - LYMP2-004 (AID 966).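 Also: plate controls were DMSO only for no effect and tetraoctylammonium bromide control for full effect; nearly all actives have a fitted effect of over 65% in size.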 The conditions noted are these: LYMP2-004 lymphoblastoid cell viability, qHTS; series mostly up to 92.2 µM. In a few lines: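 Cells seeded 2500/well, rested 5 hr at 37 C, dosed across a concentration series, incubated 24 hr at 37 C, then CellTiter-Glo added for 30 min at room temperature and luminescence read. Hill fitting gave AC50.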

Assay [9] in a line: Cell Viability - LYMP2-015 (AID 971).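 Also: 0% = DMSO only and full effect = 92 µM tetraoctylammonium bromide; nearly all actives have a fitted effect of over 55% in size.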 As to conditions: LYMP2-015 lymphoblastoid cell viability; series mostly up to 92.2 µM. In a few lines: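 Luminescent ATP read-out (CellTiter-Glo) served as the viability measure after lymphoblastoid cells were exposed to compounds for 24 hours at 37 C. Concentration-response data were fitted with the Hill equation to give AC50.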
Assay [10] is described as follows: Cell Viability - LYMP2-019 (AID 973).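 Also: 0% = DMSO alone and full effect = 92 µM tetraoctylammonium bromide; nearly all actives have a fitted effect of over 55% in size.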 The conditions noted are these: LYMP2-019 lymphoblastoid cell line viability; series mostly up to 92.2 µM. In a few lines:
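Luminescent ATP read-out (CellTiter-Glo, 30 min room temperature) served as the viability measure after 24 hr treatment of lymphoblastoid cells at 37 C. Concentration-response data were fitted to the Hill equation for AC50.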

Assay [11] can be described thus: Cell Viability - LYMP2-007 (AID 979).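 Also: cells exposed to compound for 24 h before reading; 0% = DMSO only and the negative end = 92 µM tetraoctylammonium bromide; nearly all actives have a fitted effect of over 60% in size.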 As to conditions: LYMP2-007 lymphoblastoid cell viability; series mostly up to 92.2 µM. In a few lines:
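Luminescent ATP signal (CellTiter-Glo) serves as the viability read-out after 24 hr compound treatment of lymphoblastoid cells in complete medium at 37 C. Concentration-response data were fitted to the Hill equation to give AC50 values.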

Assay [12] in a line: Cell Viability - LYMP2-008 (AID 980). Also: % is scaled to controls: 0 for no effect and ±100 for the full control effect; nearly all actives have a fitted effect of over 60% in size. As to conditions: LYMP2-008 lymphoblastoid cell viability, qHTS; series mostly up to 92.2 µM. In a few lines:
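qHTS, human lymphoblastoid line, 2500 cells/well; 5 hr preincubation, 24 hr compound, 37 C. CellTiter-Glo ATP luminescence. AC50 via Hill equation. Tetraoctylammonium bromide positive control.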

Assay [13] is described as follows: Cell Viability - LYMP2-014 (AID 983).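 Also: plate controls were DMSO only for no effect and 92 µM tetraoctylammonium bromide for full effect; nearly all actives have a fitted effect of over 50% in size.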 As to conditions: LYMP2-014 lymphoblastoid cells, viability qHTS; series mostly up to 92.2 µM. In a few lines: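 Luminescent ATP signal (CellTiter-Glo, 30 min at room temperature) serves as the viability read-out after 24 hr compound exposure at 37 C. Cells were seeded at 2500 per well and settled 5 hr beforehand.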
Assay [14] is described as follows: Cell Viability - LYMP2-018 (AID 985).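 Also: plate controls were DMSO only for no effect and tetraoctylammonium bromide at 92 µM for full effect; nearly all actives have a fitted effect of over 50% in size.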 As to conditions: LYMP2-018 lymphoblastoid cells, viability (qHTS); series mostly up to 92.2 µM. In a few lines: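 Luminescent ATP signal (CellTiter-Glo, read after 30 min at room temperature) reports viable cells after 24 hr compound treatment at 37 C. Concentration-response data were fitted to the standard Hill equation for AC50.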

Assay [15] in a line: Cell Viability - LYMP2-020 (AID 986).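 Also: plate controls were DMSO only for no effect and tetraoctylammonium bromide at 92 µM for full effect; nearly all actives have a fitted effect of over 55% in size.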 As to conditions: series mostly up to 92.2 µM. In short, it runs like this: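 Luminescent ATP signal (CellTiter-Glo, 30 min at room temperature) is the read-out after 24 h compound treatment of lymphoblastoid cells at 37 C. AC50 values come from Hill-equation fits across concentrations.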
A short description of assay [16]: Cell Viability - LYMP2-022 (AID 987).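 Also: 0% = DMSO alone and full effect = tetraoctylammonium bromide at 92 µM; nearly all actives have a fitted effect of over 55% in size.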 The conditions noted are these: LYMP2-022 lymphoblastoid cell viability; series mostly up to 92.2 µM. In short, it runs like this: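 qHTS: human lymphoblastoid cells 2500/well; 5 hr 37 C; cpd added; 24 hr 37 C; CellTiter-Glo, 30 min RT; luminescence. AC50 via Hill fit; tetraoctylammonium bromide positive ctrl.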
A short description of assay [17]: Cell Viability - LYMP2-026 (AID 989). Also: % is scaled to controls: 0 for no effect and ±100 for the full control effect; nearly all actives have a fitted effect of over 50% in size. As to conditions: LYMP2-026 lymphoblastoid cell viability, qHTS; series mostly up to 92.2 µM. In short, it runs like this: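 Luminescent ATP signal (CellTiter-Glo, 30 min room temperature) measures viable lymphoblastoid cells after 24 hr compound treatment at 37 C. Decreased ATP reflects acute toxicity; AC50 values come from Hill-equation modeling.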

The target of assay [18] is Voltage-gated inwardly rectifying potassium channel KCNH2 (Homo sapiens) (UniProt Q12809). The assay is described as follows: qHTS Assay for Small Molecule Inhibitors of the Human hERG Channel Activity (AID 588834). As to conditions: U2OS BacMam hERG, FluxOR thallium flux fluorescence; series mostly up to 92.2 µM. In short, it runs like this: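 U2OS cells transduced with hERG via BacMam (MOI ~100), plated 2000/well, loaded with FluxOR thallium dye, compound ~10 min, then stimulation buffer; fluorescence decrease read kinetically; AC50 from Hill fits.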

A short description of assay [19]: Cellular Toxicity (caspase-3) H-4-II-E (AID 663).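 Also: cells exposed to compound for 16 hr before readout.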 As to conditions: H-4-II-E rat hepatoma; Potency: caspase-3 activation; series mostly up to 92.2 µM. In a few lines: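 Luminescence from caspase-cleaved aminoluciferin substrate, read 20 min after reagent addition, reports caspase 3/7 activation in rat H-4-II-E cells after 16 hr compound exposure. Normalized to DMSO (basal) and 100 uM tamoxifen (100%); AC50 from Hill fits.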

A short description of assay [20]: qHTS assay for small molecule antagonists of retinoid X receptor alpha signaling (AID 588546).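 Also: cells stimulated with 9-cis-retinoic acid as agonist; % is scaled to controls: 0 for no effect and ±100 for the full control effect.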 As to conditions: HEK293T RXRa-UAS-bla, beta-lactamase ratio, antagonist mode; measured here: W530 green channel, cytotoxicity proxy. In short, it runs like this: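 Beta-lactamase reporter inhibition, read as CCF4 fluorescence ratio (ex 405, em 460/530 nm) after 2 h at RT. HEK293T UAS-bla cells, 2500/well, were stimulated with 9-cis-RA at 500 or 100 nM final alongside test compound for 18 h at 37 C.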

SMILES strings stand for the structures. Where “and” joins values, the source holds several entries; their conditions need not be identical. Equal values may be shown once. Records with an inconclusive call do not appear. Calls of active or inactive are those of the source. Unless noted, calls follow the shape of the dose curve; as a rule, active = well fitted curve in the direction sought with a large enough effect; inconclusive = small, poorly fitted or top-dose-only effect, or another doubt; inactive = no such curve, though single readings can be large; an effect the other way counts as inactive or inconclusive.

Chain of Voltage-gated inwardly rectifying potassium channel KCNH2 (Homo sapiens) (Q12809 whole entry, looked up): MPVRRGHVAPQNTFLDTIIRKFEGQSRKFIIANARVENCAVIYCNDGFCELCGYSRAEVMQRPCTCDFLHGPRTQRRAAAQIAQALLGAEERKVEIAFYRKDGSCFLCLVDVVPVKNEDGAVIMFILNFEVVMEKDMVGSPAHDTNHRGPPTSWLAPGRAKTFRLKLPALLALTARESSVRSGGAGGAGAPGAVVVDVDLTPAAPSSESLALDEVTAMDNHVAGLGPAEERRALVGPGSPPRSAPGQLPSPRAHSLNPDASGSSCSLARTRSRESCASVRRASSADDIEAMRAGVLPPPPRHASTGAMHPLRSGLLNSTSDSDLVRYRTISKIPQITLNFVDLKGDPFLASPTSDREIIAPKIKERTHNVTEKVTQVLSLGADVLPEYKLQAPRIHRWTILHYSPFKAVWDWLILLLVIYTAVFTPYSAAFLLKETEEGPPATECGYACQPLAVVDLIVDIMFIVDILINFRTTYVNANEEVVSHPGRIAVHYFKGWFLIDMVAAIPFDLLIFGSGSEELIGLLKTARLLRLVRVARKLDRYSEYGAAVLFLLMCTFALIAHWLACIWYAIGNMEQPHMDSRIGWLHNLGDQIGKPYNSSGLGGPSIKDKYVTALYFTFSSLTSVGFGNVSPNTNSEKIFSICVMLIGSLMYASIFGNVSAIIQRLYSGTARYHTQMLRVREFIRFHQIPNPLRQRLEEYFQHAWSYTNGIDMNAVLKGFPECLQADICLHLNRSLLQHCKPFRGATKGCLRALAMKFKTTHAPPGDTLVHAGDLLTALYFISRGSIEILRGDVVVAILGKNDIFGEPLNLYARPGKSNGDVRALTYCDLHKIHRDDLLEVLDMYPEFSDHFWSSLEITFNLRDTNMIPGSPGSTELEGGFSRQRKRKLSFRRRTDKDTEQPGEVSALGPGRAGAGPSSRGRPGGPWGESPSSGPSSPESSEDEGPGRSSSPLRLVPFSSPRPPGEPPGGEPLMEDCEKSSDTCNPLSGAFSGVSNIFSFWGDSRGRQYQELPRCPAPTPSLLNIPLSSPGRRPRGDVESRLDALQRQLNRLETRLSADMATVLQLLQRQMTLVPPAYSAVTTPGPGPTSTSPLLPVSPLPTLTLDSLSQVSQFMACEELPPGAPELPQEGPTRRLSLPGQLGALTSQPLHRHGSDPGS
Chain of Cytochrome P450 3A4 (Homo sapiens) (P08684 whole entry, looked up): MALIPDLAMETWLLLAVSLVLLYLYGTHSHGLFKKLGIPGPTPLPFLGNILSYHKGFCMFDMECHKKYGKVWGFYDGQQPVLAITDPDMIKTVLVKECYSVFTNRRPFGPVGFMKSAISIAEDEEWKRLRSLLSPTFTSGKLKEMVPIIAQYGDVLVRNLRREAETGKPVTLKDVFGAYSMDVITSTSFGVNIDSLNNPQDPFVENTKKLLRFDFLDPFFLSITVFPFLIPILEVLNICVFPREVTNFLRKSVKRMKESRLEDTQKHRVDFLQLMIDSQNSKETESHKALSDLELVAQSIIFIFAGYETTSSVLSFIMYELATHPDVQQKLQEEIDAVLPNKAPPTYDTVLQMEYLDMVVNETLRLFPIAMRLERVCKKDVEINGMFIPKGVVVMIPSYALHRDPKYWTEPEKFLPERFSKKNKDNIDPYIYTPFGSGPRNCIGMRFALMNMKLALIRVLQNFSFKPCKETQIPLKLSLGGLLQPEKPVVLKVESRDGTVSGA

With `C=CC=O`, the Potency in [1] and in assay [2] was > 92 µM (inactive) in each case. In addition, the caspase-3 activation in assay [3] is 13.2% (inactive). The compound was called inactive in assay [4], in [6] and in [7]. The Potency entry in [5], in assay [8], in assay [9], in assay [10], in [11] and in assay [12] was “inactive” throughout. Moreover, the Potency entry in assay [13], in [14], in assay [15], in [16], in [17] and in assay [18] was “inactive” in each case.

Turning to `O=[N+]([O-])CCO`, the Potency in [1] and in assay [2] was > 92 µM (inactive) in each case. Moreover, in [3], the caspase-3 activation was -0.445% (inactive). Moreover, the outcome in assay [4], in assay [6] and in assay [7] was inactive. For the same compound, the Potency result in assay [19], in assay [5], in assay [8], in assay [9], in assay [10] and in assay [11] was “inactive” throughout. In addition, the Potency entry in assay [12], in assay [13], in [14], in assay [15], in assay [16] and in assay [17] was “inactive” each time. For the same compound, the Potency entry in [18] is “inactive”. The max response in assay [20] worked out at 2.49%.

As to `OCCBr`, the Potency in assay [1] and in assay [2] was > 92 µM (inactive) in each case. The caspase-3 activation in assay [3] is -0.73% (inactive). Further, the result in assay [4] and in assay [7] was inactive. Further, the Potency result in assay [5], in [8], in assay [9], in assay [10], in assay [11] and in assay [12] was “inactive” throughout. The Potency entry in assay [13], in assay [14], in [15], in assay [16], in assay [17] and in assay [18] was “inactive” each time. The max response in assay [20] stood at 8.33%.

For `Nc1ccc2ccccc2c1`, the Potency in assay [1] and in [2] was > 92 µM (inactive) throughout. In addition, the caspase-3 activation in [3] is 1.77% (inactive). For the same compound, the call in assay [4], in assay [6] and in assay [7] was inactive. Also, the Potency entry in assay [19], in assay [8], in assay [9], in [10], in [11] and in assay [12] was “inactive” in each case. For the same compound, the Potency result in assay [13], in assay [14], in assay [15], in [16], in assay [17] and in assay [18] was “inactive” each time. For the same compound, the max response in [20] is -4.26%.

For `Cl/C=C/CCl`, the Potency in [1] and in [2] was > 92 µM (inactive) each time. For the same compound, the caspase-3 activation in assay [3] was 1.51% (inactive). The compound was classed as inactive in assay [4], in assay [6] and in assay [7]. Moreover, the Potency result in assay [19], in [5], in assay [8], in [9], in assay [10] and in assay [11] was “inactive” throughout. For the same compound, the Potency result in assay [12], in assay [13], in assay [14], in assay [15], in [16] and in assay [17] was “inactive” in each case. The Potency result in assay [18] was “inactive”. The max response in [20] is 3.06%.

In the case of `CCCCCCCCCCCCCl`, the Potency in [1] and in [2] was > 92 µM (inactive) throughout. Further, the caspase-3 activation in assay [3] is 1.16% (inactive). Besides, the compound was called inactive in assay [4], in assay [6] and in assay [7]. Besides, the Potency entry in assay [19], in assay [5], in assay [8], in [9], in assay [10] and in [11] was “inactive” throughout. For the same compound, the Potency entry in assay [12], in [13], in assay [14], in assay [15], in [16] and in assay [17] was “inactive” each time. The Potency entry in assay [18] was “inactive”. Besides, the max response in assay [20] was -8.5%.

`ClCc1ccccn1`: the Potency in [1] and in [2] was > 92 µM (inactive) throughout. Also, the caspase-3 activation in [3] is 1.38% (inactive). In addition, the outcome in assay [4], in assay [6] and in assay [7] was inactive. For the same compound, the Potency entry in assay [19], in [5], in [8], in assay [9], in assay [10] and in [11] was “inactive” in each case. Further, the Potency result in assay [12], in assay [13], in assay [14], in assay [15], in assay [16] and in assay [17] was “inactive” throughout. The Potency result in assay [18] is “inactive”. In assay [20], the max response was 3.04% and -6.39%.
